Vaccinia Venus – inhibitors of vaccinia virus (Venus reporter); Potency, µM (highest dose often 36.5 µM), most hits filed as inhibitors; 330,000 tested, 0.46% active; Vaccinia virus Venus reporter expression, fluorescence; calls by dose curve; tested in A549 cells; also: nearly all actives have a fitted effect of over 30% in size
HCV inhibitor – inhibitors of hepatitis C virus infection; Huh7.5.1 HCVcc-Cre infection, luciferase reporter, 44 h; Potency, µM (highest dose often 41.8 µM), most hits filed as inhibitors; 340,000 tested, 3.4% active
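Reporter virus HCVcc-Cre (~0.5 moi) infects cells exposed to compound; seeding density 1,000 cells/well with 4 h settling beforehand. Luminescence, 15 sec read, taken 44 h post-infection following a 15 min RT substrate incubation.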
Vaccinia mCherry – inhibitors of vaccinia virus infection (mCherry reporter signal). Potency, µM (highest dose often 36.5 µM), actives largely listed as inhibitors. 310,000 tested, 0.63% active. Vaccinia virus mCherry reporter infection, fluorescence. AID 720579; calls by dose curve; tested in A549 cells; also: nearly all actives have a fitted effect of over 35% in size
Sm TGR inh – inhibitors of Schistosoma mansoni thioredoxin glutathione reductase; Q962Y6; purified TGR, DTNB reduction, TNB absorbance 405 nm; Potency, µM (titrated, usually from 114 µM), usual class: inhibitors; 360,000 tested, 3% active; AID 485364; also: nearly all actives have a fitted effect of over 60% in size
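TGR 20 nM + NADPH 100 uM (dispensed conc.), cpd preinc 15 min RT; start with NADPH (500 uM addition) then DTNB (15 mM addition). Kinetic TNB absorbance, 405 nm filter. Four-parameter Hill fit across titration.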
FMDV inh – foot and mouth disease virus antiviral activity; FMDV antiviral cell-based qHTS; Potency, µM (doses to about 57.9 µM), usual class: inhibitors; 410,000 tested, 1.2% active; calls by dose curve; tested in HEK293T cells; also: read-out not given here; nearly all actives have a fitted effect of over 45% in size
HCMV inh – human cytomegalovirus inhibition | HFF cells, HCMV-luciferase reporter, 72 h; active compounds read low | activity change, negative = inhibition, % at 57.5 µM | 410,000 tested, 4.5% active; in the data active = activity change below about -60%; inconclusive = no clear call, values can overlap the other calls; inactive = above about -39%
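HFF cells seeded 16 h at 37C, treated with compounds, infected with luciferase-reporter HCMV at MOI 1 PFU/cell; luciferase read at 72 h post infection, normalized to buffer-only and Salinomycin controls.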
Numbers stand for hits; – = inactive; ? = inconclusive; · = no result given; [ ] = remark or other dose. In the library only some 9.3% were active in any assay of this set; here they are far more common. Unless noted, calls follow the shape of the dose curve; as a rule, active = well fitted curve in the direction sought with a large enough effect; inconclusive = small, poorly fitted or top-dose-only effect, or another doubt; inactive = no such curve, though single readings can be large; an effect the other way counts as inactive or inconclusive.

SMILES	Vaccinia Venus	HCV inhibitor	Vaccinia mCherry	Sm TGR inh	FMDV inh	HCMV inh
O=C(Cc1cc(=O)[nH][nH]1)N/N=C/c1cccc2ccccc12	·	–	·	–	–	-89.6
COc1ccc(-c2noc(-c3ccccc3C(=O)NCc3ccco3)n2)cc1OC	–	5.62µM	–	?	–	–
COc1cc(/C=C(/NC(=O)c2ccccc2)C(=O)Nc2ccccc2)c([N+](=O)[O-])cc1OC	–	?	–	–	–	–
O=C(NCc1nc(-c2ccc(C(F)(F)F)cc2)no1)Nc1cc(Cl)cc(Cl)c1	·	–	·	–	?	-96.3
COc1ccc(/C=C/C(=O)NCCCc2ccccc2)cc1OC	–	–	–	–	–	–
COC(=O)c1ccccc1-c1c2ccc(=N)cc-2oc2cc(N)ccc12	·	?	–	–	–	-97.0
Cc1cc(C)nc(OC(=O)c2ccc(Cl)cc2Cl)n1	·	·	·	22.4µM	·	-101.6
COc1ccc(N(CC(=O)Nc2cccc(C(C)=O)c2)S(=O)(=O)c2ccccc2)c(OC)c1	–	·	?	–	–	–
Cc1ccc2nc(-c3ccccn3)c(Nc3ccc(F)cc3)n2c1	?	·	?	–	?	-94
COc1c(Cl)c(=O)oc2ccc(Cl)cc12	–	·	–	·	–	–
COc1cccc(C(c2nnnn2CS(=O)(=O)c2ccc(C)cc2)N2CCN(C)CC2)c1OC (stereo not drawn)	–	–	–	–	–	–
c1ccc(-c2ccccc2OCCCCn2ccnc2)cc1	–	–	–	?	–	–
Cc1ccc(-c2nc3ccc(C)cn3c2Cc2ccccn2)cc1	–	·	–	·	–	–
Cc1ccc(S(=O)(=O)N2CCC(=O)N(CCOCc3cccc(Cl)c3)CC2)cc1	–	–[8.37 µM]	–	–	–	-63.6
CCN(CC)CCCN1C(=O)C2C(C(=O)Nc3ccc(C(C)C)cc3)C3C=CC2(O3)C1C(=O)NC1CCCCC1 (stereo not drawn)	–	–	–	–	–	–
CC(C)Cc1nc(N2CCNCC2)c(C#N)c2c1CCC2	–[7.34 µM]	3.2µM	–[7.34 µM]	–	–	–
Cc1cc(C(=O)C(C)Cl)c(C)n1Cc1ccco1 (stereo not drawn)	–	–	–	28.2µM	–	–
CCNC(=O)COc1cccc2ccccc12	·	–	·	–	–	-69.3
O=C(COc1cccc2ccccc12)N/N=C/C=C/c1ccccc1	·	–	·	–	–	-62.0
COc1ccccc1C(=O)COC(=O)c1cc([N+](=O)[O-])ccc1N1CCOCC1	–	?	–	–	–	–
CC(O)(COc1ccccc1)c1ccc2c(c1)CN(Cc1cccnc1)CCO2 (stereo not drawn)	–	·	–	·	–	·
C[C@H]1[C@@H](NS(=O)(=O)c2ccccc2)CC[C@@]23CCCN2C(=O)CCC[C@@H]13	·	·	·	·	·	–
COc1ccc(CNC(=O)CCN2C(=O)[C@@H]3Cc4ccccc4CN3C2=O)cc1	–	?	–	–	–	–
Cc1cc(C(=O)NCc2cccs2)c(C)o1	·	–	·	22µM	–	–
COc1ccc(S(=O)(=O)NC2CCSc3ccccc32)cc1NC(C)=O (stereo not drawn)	–	–	–	–	–	–
SMILES	Vaccinia Venus	HCV inhibitor	Vaccinia mCherry	Sm TGR inh	FMDV inh	HCMV inh
Cc1ccc(-n2c(SCC(=O)NCCN3C(=O)CSC3=O)nnc2-c2ccccc2F)cc1	–	–	–	–	–	?
Cc1ccc(OCc2cc(C(=O)N(C)Cc3cnc4ccccn34)no2)cc1C	–[7.34 µM]	11µM	–[7.34 µM]	–	?	?
CCc1ccc2ncc(C(=O)c3ccc(C)c(C)c3)c(N3CCC(C(N)=O)CC3)c2c1	–	·	–	–	–	–
O=C(Nc1cccc(-c2nn[nH]n2)c1)c1cccs1	–	–	–	–	–	–
O=C(N[C@@H]1CCC(=O)N(CC[C@H](Oc2ccccc2)c2ccccc2)CC1)OCc1ccccc1	?	–	–	–	–	–
NS(=O)(=O)c1ccc(CCNC(=S)Nc2ccc(F)cc2)cc1	–	–	–	·	–	-61
COc1cc(/C=C(/NC(=O)c2ccccc2)C(=O)Nc2ccc(O)cc2)c([N+](=O)[O-])cc1OC	–	–	–	–	–	-73.2
Cc1ccccc1Nc1nc(N)nc(CCl)n1	?	1.3µM	?	?	–	-101
COc1ccc(/C=N/Nc2nnc(C)n2N)cc1OC	?	–	?	–	–	-61
COCC1CCCN(C(=O)c2cc(COc3ccc4ncccc4c3)on2)C1 (stereo not drawn)	–	1µM	–	–	?	-85
CCOC(=O)C1CCCN(C(=O)c2cc(COc3ccc(C)nc3)on2)C1 (stereo not drawn)	–	8.9µM	–	?	–	–
Cc1ccc(C)c(Cn2nc(-c3ccccc3)ccc2=O)c1	–	31.6µM	?	?	–	–
CC(=O)Nc1ccc(C=NN=C2c3ccccc3-c3ccccc32)cc1	?	?	?	·	–	–
CN1CCN(CC(C)(C)NS(=O)(=O)c2ccccc2)CC1	–	–	–	·	–	-61
COc1ccc(C(=O)COC(=O)C2CCN(S(=O)(=O)c3cccc4cccnc34)CC2)cc1	–	–	–	–	–	–
COc1ccccc1NC(=O)Cc1csc(NC(=S)Nc2ccccc2)n1	·	12.6µM	·	?	?	–
Cc1ccc(-c2nn(CC(=O)NC3CCCC3)c3c2cnc2ccccc23)cc1	–	·	–	–	–	–
CCC(=O)NC(C)c1cc(Cl)c2cccnc2c1O (stereo not drawn)	·	·	·	–	–	-97
Cc1ccc(S(=O)(=O)Nc2cccnc2Oc2ccc(Cl)cc2)cc1	·	–	·	–	–	–
Cc1ccc(S(=O)(=O)Nc2cc(Cl)c(O)c3ncccc23)cc1	?	?	?	16µM	–	-98
CCN1CCN(c2c(/C=C3\SC(=S)N(Cc4ccco4)C3=O)c(C)c(C#N)c(=O)n2C)CC1	–	2.24µM	–	–	–	-72.9
CC(C)Cc1nc(N2CCN(C(=O)c3ccccc3)CC2)c(C#N)c2c1CCC2	·	11µM	·	–	?	?
CC(NC(c1ccccc1)c1ccccc1)C(=O)N1CCCc2ccccc21 (stereo not drawn)	?	–	–	–	?	–
O=C(NCC(c1cccnc1)N1CCN(Cc2ccccc2)CC1)C(=O)Nc1cccc(Cl)c1 (stereo not drawn)	–	·	–	–	–	?
O=C(COc1ccccc1-c1ccccc1)N/N=C/c1cccc2ccccc12	?	1.78µM	?	–	?	-81.7
CC(=O)N1CCN(c2ccc(NC(=O)c3ccc4c(c3)OCCO4)cc2Cl)CC1	–	–	–	–	?	–
O=C(C1=C[C@@H](C2CC2)C[C@@H](OCc2ccc(CO)cc2)O1)N1CCN(Cc2ccc3c(c2)OCO3)CC1	–	–	–	–	?	–
COc1cc(C(=O)NC2CC2)cc(OC)c1OC	–	·	–	·	–	–
S=C(NCc1cccnc1)NCc1cccnc1	–	–	–	–	–	–

Screens as filed in PubChem.
